# Unmarked numbers belong to inactive results. Calls come from the whole dose curve; as a rule, active = well fitted curve in the direction sought with a large enough effect; inconclusive = small, poorly fitted or top-dose-only effect, or another doubt; inactive = no such curve, though single readings can be large or run the other way.
# Molecular target: Hexokinase-4 (Homo sapiens) + Glucokinase regulatory protein (Homo sapiens) (UniProt P35557+Q14397)
# Assay: qHTS assay for inhibitors of recombinant human GCK-GKRP interaction: Diaphorase-coupled assay (AID 743205)
# Conditions: G6PDH/diaphorase resorufin fluorescence; series mostly up to 57.5 µM; activity change, positive = activation: at the top concentration
# Text: Glucokinase (GCK) is a glucose sensor in hepatocytes and pancreatic beta-cells. Hepatic GCK is regulated by glucokinase regulatory protein (GKRP), which is predominantly localized to the liver. GKRP binds to GCK inhibiting its activity in the fasting state while in the presence of glucose the GKRP is displaced. There is an additional layer of regulation by fructose 1-phosphate and fructose 6-phosphate, which inhibit and enhance the GCK-GKRP interaction, respectively. GCK plays a role in glucose homeostasis and there is an interest in the development of strategies to activate GCK to lower blood glucose levels in type 2 diabetes. To date the majority of effort has focused on direct activation of GCK and the assays developed herein look to activate GCK by inhibiting its binding to GKRP. A compound that inhibits the interaction of GCK with GKRP could be important for the treatment of diabetes and can also be used as a tool compound to further elucidate GCK-GKRP biology. To that end, we have developed a sensitive HTS biochemical assay where in GCK activity is coupled to G6PDH and Diaphorase to interrogate the GCK-GKRP interaction. This assay was screened against a small compound library to look for modulators of activity.
# 2 uL of substrate (columns 1-48) are dispensed into Greiner, black solid-bottom 1536-well assay plates. Compounds (23 nL) are then transferred via Kalypsys pin tool equipped with 1536-pin array (10 nL slotted pins, V&P Scientific, San Diego, CA). The library compounds are in columns 5-48 and columns 1-4 serve as controls with DMSO in columns 1 and 3 and 26 mM 1:1.5 fold serial of gluckokinase activator (GKA-EMD) in column 2 and 26 mM of the glucokinase activator (GKA-EMD) in column 4. Following addition of compound and a 20 minute incubation, 1 uL of enzyme mix (GST-GCK, FLAG-GKRP and diaphorase) is added to columns 1, 2, 4-48 and 1 uL of no enzyme mix (FLAG-GKRP and diaphorase) is added to column 3 and the fluorescent product resorufin generated from resazurin was monitored on a Viewlux (PerkinElmer, Shelton, CT, USA) with excitation at 525 nm and emission at 590 nm in kinetic mode where the plate was read every minute for 30 minutes. The final concentration of reagents in the reaction are 25 mM Hepes pH 7.6, 25 mM KCl, 2 mM MgCl2, 1.4 mM 2-mercaptoethanol, 0.025% BSA, 0.01% Tween-20, 0.15 mM NADP+, 5 mM glucose, 0.4 mM ATP, 4 U/ml G6PDH, 0.1 mM resazurin, 10 nM GST-GCK, 10 nM FLAG-GKRP, diaphorase (0.1 mg/mL). Data are normalized to DMSO-treated control columns with (maximum signal) and without (minimum signal) enzyme.
# Chain of Hexokinase-4 (Homo sapiens) + Glucokinase regulatory protein (Homo sapiens) (P35557 whole entry, looked up): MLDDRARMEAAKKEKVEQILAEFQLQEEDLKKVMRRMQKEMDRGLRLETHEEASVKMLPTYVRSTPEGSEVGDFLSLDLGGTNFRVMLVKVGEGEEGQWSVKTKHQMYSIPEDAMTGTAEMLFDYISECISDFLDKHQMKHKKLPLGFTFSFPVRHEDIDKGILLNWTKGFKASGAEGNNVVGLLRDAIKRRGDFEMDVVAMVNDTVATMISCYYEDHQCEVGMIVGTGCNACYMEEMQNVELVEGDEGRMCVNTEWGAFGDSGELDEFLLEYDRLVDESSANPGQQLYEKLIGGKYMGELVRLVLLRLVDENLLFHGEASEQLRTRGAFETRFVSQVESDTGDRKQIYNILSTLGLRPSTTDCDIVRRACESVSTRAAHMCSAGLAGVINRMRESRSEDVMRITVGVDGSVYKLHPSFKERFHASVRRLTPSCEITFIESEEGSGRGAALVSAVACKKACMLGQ
# Chain of Hexokinase-4 (Homo sapiens) + Glucokinase regulatory protein (Homo sapiens) (Q14397 whole entry, looked up): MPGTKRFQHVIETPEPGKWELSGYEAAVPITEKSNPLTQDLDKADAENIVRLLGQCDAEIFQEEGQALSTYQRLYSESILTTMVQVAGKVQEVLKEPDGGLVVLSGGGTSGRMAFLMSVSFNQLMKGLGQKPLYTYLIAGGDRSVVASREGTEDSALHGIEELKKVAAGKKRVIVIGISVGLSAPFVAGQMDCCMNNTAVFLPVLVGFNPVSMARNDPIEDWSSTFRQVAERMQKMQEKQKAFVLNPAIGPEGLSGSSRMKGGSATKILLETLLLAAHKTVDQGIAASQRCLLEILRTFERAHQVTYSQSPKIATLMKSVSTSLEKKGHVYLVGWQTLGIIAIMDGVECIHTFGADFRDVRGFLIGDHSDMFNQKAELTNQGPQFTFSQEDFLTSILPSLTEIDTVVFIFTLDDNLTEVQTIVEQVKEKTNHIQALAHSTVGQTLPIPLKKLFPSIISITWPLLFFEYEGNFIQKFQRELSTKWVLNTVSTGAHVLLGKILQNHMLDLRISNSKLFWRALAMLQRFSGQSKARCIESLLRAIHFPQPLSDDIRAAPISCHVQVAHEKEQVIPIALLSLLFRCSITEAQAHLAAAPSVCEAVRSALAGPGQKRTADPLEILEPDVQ
row,Compound,"activity change, positive = activation"
1,C[C@]12C=CC(=O)C=C1CC[C@@H]1C2=CC[C@]2(C)[C@@H](C(=O)CN3CCN(c4cc(N5CCCC5)nc(N5CCCC5)n4)CC3)CC[C@@H]12,-29.3%
2,COc1cc(/C=C(\C#N)C(=O)Nc2nnc(C(F)(F)F)s2)ccc1OCc1ccc(C(F)(F)F)cc1C(F)(F)F,-3.28%
3,O=C1Cc2c([nH]c3ccc(Br)cc23)-c2ccccc2N1,1.49%
4,COc1cc(N)c(Cl)cc1C(=O)OCCN1CCCCC1,-0.811%
5,Nc1ccc(N2C(=O)c3ccccc3C2=O)c(Cl)c1,-11.3%
6,N[C@@H](CCCC(=O)O)C(=O)O,-4.86%
7,OC[C@H]1NC[C@@H](O)[C@@H]1O,-0.3%
8,CC(=O)NCCc1c[nH]c2ccc(O)cc12,-28.6%
9,O[Si](CCCN1CCCCC1)(c1ccc(F)cc1)C1CCCCC1 (stereo not given),0.174%
10,N[C@@H](Cc1ccc(O)c(I)c1)C(=O)O,0.245%
11,C=C1C(=O)O[C@@H]2[C@H]3O[C@]3(C)CCC=C(C)CC[C@@H]12,-2.6%
12,Cn1c(=O)c2[nH]c(-c3ccc(S(=O)(=O)O)cc3)nc2n(C)c1=O,-1.37%
13,N=C(N)SCCN,-3%
14,Nn1nnc2ccccc21,-1.35%
15,O=c1[nH]c(=S)[nH]c(-c2ccccc2)c1Cc1c(O)ccc2ccccc12,-10.1%
16,CC(C)Cn1c(=O)n(C)c(=O)c2[nH]cnc21,-4.47%
17,Cc1nc2n(c(=O)c1CCN1CCC(c3noc4cc(F)ccc34)CC1)CCCC2O (stereo not given),-0.375%
18,N[C@H](C(=O)O)[C@H](O)C(=O)O,-5.06%
19,NCC(O)(CS(=O)(=O)O)c1ccc(Cl)cc1 (stereo not given),-0.607%
20,C[C@H]1CC2C3CCC4=CC(=O)C=C[C@]4(C)[C@@]3(Cl)[C@@H](O)C[C@]2(C)[C@@]1(O)C(=O)CO (stereo not given in full),-1.92%

row,Compound,"activity change, positive = activation"
1,Nc1ncnc2c1nc(Br)n2C1OC2COP(=O)(O)O[C@@H]2C1O (stereo not given in full),1.61%
2,O=C(O)c1ccccc1Nc1ccccc1,7.67%
3,N=C(N)c1ccccc1,-5.04%
4,CC1=C(C(=O)O)N2C(=O)[C@@H](NC(=O)C(N)C3=CCC=CC3)[C@H]2SC1 (stereo not given in full),-10.6%
5,CN[C@H](CC(=O)O)C(=O)O,-2.17%
6,[Li+],-0.252%
7,CCCCC[C@H](CC(=O)NO)C(=O)N[C@H](C(=O)N1CCC[C@H]1CO)C(C)C,3.5%
8,O=c1[nH]ccc2c(O)cccc12,-5.12%
9,Cn1ccnc1,-3.28%
10,Nc1nc2c(nc(Br)n2C2OC3COP(=O)(O)O[C@@H]3C2O)c(=O)[nH]1 (stereo not given in full),-0.0411%
11,NC(=O)c1ccccc1,-4.99%
12,COC(=O)[C@H](NC(=O)c1cc(-c2ccccc2)nc2ccccc12)c1ccccc1,-3.76%
13,CCCCCC[C@@H]([C@@H](C)O)n1cnc2c(N)ncnc21,-1.09%
14,Cn1c(=O)c2c(nc(/C=C/c3cccc(Cl)c3)n2C)n(C)c1=O,-4.45%
15,NCCCCN,-3.14%
16,CCCCCCC/C=C\CCCCCCCCC(=O)O,-2.49%
17,COc1cc(C(O)C(=O)O)ccc1O (stereo not given),-2.49%
18,CSC(=N)N,-2.04%
19,CCn1c(=O)[nH]c2cc(Cl)c(Cl)cc21,-3.9%
20,O=c1[nH]c2ccccc2c2ccccc12,-6.81%

# Reference: PubChem BioAssay (NCATS)
